Assay outcomes as filed in PubChem BioAssay.
HP1b chromo inh = HP1-beta chromodomain-methylated histone interaction inhibition | P83916 | AlphaScreen HP1-beta / biotin-H3K9me3 peptide binding | Potency, µM (top dose mostly 114 µM), for inactives: at the top dose activity change, negative = inhibition, actives largely listed as inhibitors | 0.56% of 390,000 active | AID 540317; further: nearly all actives have a fitted effect of over 70% in size
Target sequence (P83916 whole entry, looked up): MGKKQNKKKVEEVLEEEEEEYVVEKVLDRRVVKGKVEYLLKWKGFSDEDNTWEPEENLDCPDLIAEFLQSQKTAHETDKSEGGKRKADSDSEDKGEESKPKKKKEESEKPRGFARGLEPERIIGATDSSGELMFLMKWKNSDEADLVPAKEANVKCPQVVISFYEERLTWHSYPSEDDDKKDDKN
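AlphaScreen: HP1-beta (50 nM) preformed 30 min with biotin-H3(1-18)K9me3 peptide (50 nM) in PBS pH 7.4, 0.01% Tween-20. Compound added for 30 min at RT, then streptavidin donor/nickel chelate acceptor beads (10 ug/mL) for 30 min.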
G9a inh = blocks human histone lysine methyltransferase G9a | Q96KQ7 | G9a H3K9 monomethylation, AlphaScreen, 2 h | Potency, µM (highest dose often 102 µM), for inactives: at the top dose activity, negative = inhibition, usual class: inhibitors | 8.8% of 350,000 active; further: on the % scale 0 is the no-effect control and ±100 the full control effect; nearly all actives have a fitted effect of over 75% in size
Target sequence (Q96KQ7 913-1193 limits assumed): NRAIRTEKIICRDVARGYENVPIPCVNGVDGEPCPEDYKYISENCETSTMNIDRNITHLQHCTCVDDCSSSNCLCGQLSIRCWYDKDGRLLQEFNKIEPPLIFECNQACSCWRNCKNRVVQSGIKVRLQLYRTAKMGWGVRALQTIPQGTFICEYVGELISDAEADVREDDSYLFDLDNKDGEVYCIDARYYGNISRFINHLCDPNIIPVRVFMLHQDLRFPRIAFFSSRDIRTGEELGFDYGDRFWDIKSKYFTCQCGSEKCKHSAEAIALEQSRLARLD
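G9a (20 nM) was preincubated 15 min with compound, then reacted 2 h at room temperature with 500 nM biotin-H3K9 peptide and 20 µM SAM. Monomethyl-H3K9 detected by AlphaScreen using anti-H3K9me1 antibody.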
JMJD2A Tudor inh = inhibitors of human JMJD2A Tudor domain; O75164; AlphaScreen JMJD2A-Tudor / H3K4me3 peptide binding; Potency, µM (series often up to 114 µM), without a hit: top-dose activity change, negative = inhibition, actives largely listed as inhibitors; 4.4% of 390,000 active; further: on the % scale 0 is the no-effect control and ±100 the full control effect; nearly all actives have a fitted effect of over 50% in size
Sfp PPTase inh = inhibitors of Bacillus subtilis Sfp phosphopantetheinyl transferase; Biochemical Sfp PPTase activity, qHTS; Potency, µM, inactives show largest response in the series, negative = inhibition, actives largely listed as inhibitors; 3.5% of 310,000 active; AID 1490;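 further: the enzyme is Sfp with the accession as filed and its product quenches rhodamine fluorescence; 0% = enzyme reaction without inhibitor and -100% = no enzyme wells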
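Buffer: 50 mM Hepes-Na pH 7.6, 10 mM MgCl2, 0.01% Nonidet P-40, 0.01% BSA. Enzyme 15 nM, pre-exposed to compound 15 min; substrates then added and fluorescence change tracked over 30 min.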
BAZ2B block = BAZ2B (human) inhibition; Potency, µM (doses to about 114 µM), without a hit: at the top dose activity change, negative = inhibition, actives largely listed as inhibitors; Q9UIF8; 4.4% of 360,000 active; AlphaScreen BAZ2B-H3K14Ac peptide displacement; further: on the % scale 0 is the no-effect control and ±100 the full control effect; nearly all actives have a fitted effect of over 60% in size
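In this displacement format the biotinylated H3(5-23) peptide acetylated at Lys14 serves as ligand at 50 nM, with BAZ2B at 50 nM in PBS pH 7.4 containing 0.01% Tween-20. Donor and acceptor beads are 10 ug/mL final.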
12-LOX inh = inhibitors of human 12S-lipoxygenase ALOX12. P18054. Potency, µM (highest dose often 108 µM), inactives show at the highest dose activity change, negative = inhibition, actives largely listed as inhibitors. 1.1% of 580,000 active. purified 12hLO, xylenol orange hydroperoxide absorbance; further: on the % scale 0 is the no-effect control and ±100 the full control effect
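Purified human 12hLO at 150 nM in 25 mM Hepes, 0.01% Triton X-100, pH 7.0, preincubated 15 min at room temperature with compound. Reaction started with 40 uM arachidonic acid, 30 min at room temperature. Hydroperoxide measured by Fe-xylenol orange, 573/405 nm absorbance ratio.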
* marks the source's active call; other numbers are inactive results; [ ] = dose if it differs, or a comment. Hits are enriched below; roughly 8.7% of the tested compounds scored in any of these assays. The call rests on the fitted dose curve; in most records, active means well fitted curve in the direction sought with a large enough effect; inconclusive means small, poorly fitted or top-dose-only effect, or another doubt; inactive means no such curve, though single readings can be large; an effect the other way counts as inactive or inconclusive. Potency means the concentration at half of the fitted maximal effect.

Results for Cc1ccc(S(=O)(=O)NCCC(=O)Nc2ccc(C)cc2C(=O)c2ccccc2)cc1 ?
HP1b chromo inh: -6.9%; G9a inh: 4.8%[59 µM]; JMJD2A Tudor inh: 50.1µM*; Sfp PPTase inh: -3.2%; BAZ2B block: -32.1%; 12-LOX inh: -10.9%

What do the screens show for `COc1ccc(-n2nnnc2SCC(=O)NCCc2ccccc2)cc1OC`?
HP1b chromo inh: 32.1%; G9a inh: 22.4µM*; JMJD2A Tudor inh: -2.7%; Sfp PPTase inh: 8.3%; BAZ2B block: inconclusive; 12-LOX inh: inconclusive

What do the screens show for `C/C=C/c1ccc(OCC(O)CNCCc2ccc(OC)cc2)c(OC)c1` (stereo unspecified)?
HP1b chromo inh: inconclusive; G9a inh: 7.94µM*; JMJD2A Tudor inh: 20µM*; Sfp PPTase inh: 79.4µM*; BAZ2B block: 56.2µM*; 12-LOX inh: inconclusive

Results for N#Cc1nc(-c2ccccc2)oc1NCc1ccccc1 ?
12-LOX inh: -15.1%

What do the screens show for `C#CCN(C(=O)Cn1c(=O)c2c(ncn2C)n(C)c1=O)C1CCCCC1`?
12-LOX inh: 2.8%

How did COc1ccc(C(=O)Nc2nnc(C3=COCCO3)o2)cc1OC do in these assays?
HP1b chromo inh: 53.1%; G9a inh: 42.8%; JMJD2A Tudor inh: 50.1µM*; Sfp PPTase inh: 23.3%; BAZ2B block: 15.8µM*; 12-LOX inh: 11.3%

What do the screens show for `CN(Cc1ccc(C(=O)NC2CC2)cc1)S(=O)(=O)c1ccc2c(c1)CCCC2`?
12-LOX inh: 28.1%

Results for COc1ccc(/C=C2\CN(Cc3ccccc3)C/C(=C\c3ccc(OC)cc3OC)C2=O)c(OC)c1 ?
HP1b chromo inh: inconclusive; G9a inh: 14.1µM*; JMJD2A Tudor inh: inconclusive; Sfp PPTase inh: inconclusive; BAZ2B block: 25.1µM*; 12-LOX inh: 0.0%

How did COc1ccc2nc([C@H]3CCN(C(=O)c4ccccc4)C3)[nH]c2c1 do in these assays?
12-LOX inh: 14.5%[176 µM]

Results for CC(=O)C(C(C)=O)C1(O)C(=O)c2ccccc2C1=O ?
HP1b chromo inh: 51.3%; G9a inh: 50.1µM*; JMJD2A Tudor inh: -5.5%; Sfp PPTase inh: -15.0%; BAZ2B block: -2.2%; 12-LOX inh: inconclusive

How did Cc1ccc(C2=NN(C(=O)CCC(=O)O)C(c3ccc4nccnc4c3)C2)cc1 (stereo unspecified) do in these assays?
12-LOX inh: -22.6%

What do the screens show for `CCc1nnc(NS(=O)(=O)c2ccc(N/C=C\C(=O)c3cccc(OC)c3)cc2)s1`?
HP1b chromo inh: 28.7%; G9a inh: 50.1µM*; JMJD2A Tudor inh: -13.2%; Sfp PPTase inh: 15.8%; BAZ2B block: -37.7%; 12-LOX inh: inconclusive

How did CCOc1ccc(NC(=O)c2cc(=O)c3c(C)cc(C)cc3o2)cc1 do in these assays?
12-LOX inh: 13.1%

How did Cc1nnc(NC(=O)CSc2nnc(Cc3cccn3C)n2C)s1 do in these assays?
HP1b chromo inh: 15.2%; G9a inh: inconclusive; JMJD2A Tudor inh: -14.6%; Sfp PPTase inh: 19.0%; BAZ2B block: -32.6%; 12-LOX inh: 2.1%[57.4 µM]

How did C[C@@H](C(=O)Nc1nc(-c2ccccn2)cs1)N1C(=O)C2CCCCC2C1=O (stereo partly specified) do in these assays?
HP1b chromo inh: inconclusive; G9a inh: 1.41µM*; JMJD2A Tudor inh: 50.1µM*; Sfp PPTase inh: 50.1µM*; BAZ2B block: 8.91µM*; 12-LOX inh: inconclusive

How did CCN(CCCNC(=O)c1ccc(N2CCCC2=O)cc1)c1cccc(C)c1 do in these assays?
HP1b chromo inh: -11.7%; G9a inh: 28.2µM*; JMJD2A Tudor inh: -22.7%; Sfp PPTase inh: 8.5%; BAZ2B block: -37.2%; 12-LOX inh: 0.0%

How did COc1ccc(N2C(=O)CC(Cc3ccc(Br)cc3)C2=O)cc1 (stereo unspecified) do in these assays?
HP1b chromo inh: 32.6%; JMJD2A Tudor inh: 5.4%; Sfp PPTase inh: 1.5%; BAZ2B block: 6.5%; 12-LOX inh: 1.4%

Results for CC(C)c1nc2oc3c(N(CCO)Cc4ccccc4)ncnc3c2c2c1CCC2 ?
12-LOX inh: 8.6%

What do the screens show for `COc1cccc(-c2nc(-c3ccc(Br)cc3)no2)c1OC`?
12-LOX inh: -1.4%

Results for CC(C(=O)NCCN1CCN(C)CC1)C1CCN(C(=O)c2cc3ccccc3[nH]2)CC1 (stereo unspecified) ?
12-LOX inh: 1.2%

How did CC(Oc1cccc2ccccc12)C(=O)NC1(C#N)CCCCC1 (stereo unspecified) do in these assays?
12-LOX inh: -27.8%

Results for COc1ccc(Cn2nnnc2C(c2cc3ccc(OC)cc3[nH]c2=O)N2CCC(C)CC2)cc1 (stereo unspecified) ?
HP1b chromo inh: 6.7%; G9a inh: inconclusive; JMJD2A Tudor inh: -15.1%; Sfp PPTase inh: 39.8µM*; BAZ2B block: -31.3%; 12-LOX inh: inconclusive

Results for Cc1ccc(C(C2=C(O)CC(C)(C)CC2=O)C2C(=O)CC(C)(C)CC2=O)o1 (stereo unspecified) ?
HP1b chromo inh: 61.5%; G9a inh: 25.1µM*; JMJD2A Tudor inh: -8.0%; Sfp PPTase inh: -18.3%; BAZ2B block: -30.7%; 12-LOX inh: inconclusive

What do the screens show for `Cc1nn(C)c(C(=O)NC(=S)Nc2ccc([N+](=O)[O-])cc2)c1Cl`?
HP1b chromo inh: 4.1%; JMJD2A Tudor inh: -22.6%; Sfp PPTase inh: 31.6µM*; BAZ2B block: -17.3%; 12-LOX inh: inconclusive

How did Fc1ccc(CN2CC[C@H](c3nnc(-c4ccc(Cl)cc4)o3)C2)cc1 do in these assays?
12-LOX inh: 4.5%[176 µM]

What do the screens show for `CCC(Oc1ccc(F)cc1)C(=O)N1CCC(c2nc3ccccc3o2)CC1` (stereo unspecified)?
12-LOX inh: 15.9%

Results for COc1cc(C(=O)Nc2ccc(N3CCOCC3)cc2)ccc1OCc1c(C)noc1C ?
HP1b chromo inh: 26.7%; G9a inh: 50.1µM*; JMJD2A Tudor inh: -20.5%; Sfp PPTase inh: 13.6%; BAZ2B block: -5.2%; 12-LOX inh: -3.5%

What do the screens show for `CCC(CC)CN1CCC(CN2C(=O)C(=O)NC[C@@H]2[C@@H](C)CC)CC1`?
HP1b chromo inh: 10.0%; JMJD2A Tudor inh: -34.5%; 12-LOX inh: -21.8%

Results for CC(C)(C)NC(=O)CSc1ccc(S(=O)(=O)N2CCOCC2)cn1 ?
HP1b chromo inh: 31.3%; G9a inh: -13.4%[12.7 µM]; JMJD2A Tudor inh: -6.8%; BAZ2B block: -2.2%; 12-LOX inh: inconclusive
